# From PubChem BioAssay (Tox21)
# Results filed as inconclusive are left out. Calls of active or inactive are those of the source. Calls follow the shape of the dose curve; as a rule, active = well fitted inhibition curve with a large enough effect in the repeat runs; inconclusive = weak or mixed curves; inactive = no such curve, though single readings can be large or run the other way.
# Molecular target: Androgen receptor (Homo sapiens) (UniProt P10275)
# Assay: qHTS assay to identify small molecule antagonists of the androgen receptor (AR) signaling pathway using the MDA cell line in the presence of 0.5 nM R1881 (AID 1259243); also: nearly all actives have a fitted effect of over 50% in size
# Conditions: MDA-kb2 MMTV-luciferase, R1881 0.5 nM, 16 h; series mostly up to 92.4 µM; activity, negative = inhibition: at the top concentration
# In short: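 Inhibition of R1881 (0.5 nM final) induced reporter signal was measured in human MDA-kb2 cells; note the MMTV promoter also responds to GR. Exposure lasted 16 hr at 37C.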
# % is scaled to controls: 0 for no effect and ±100 for the full control effect; potency is read from the fitted curve at half-maximal effect.
# Androgen receptor (Homo sapiens), sequence (P10275 whole entry, looked up): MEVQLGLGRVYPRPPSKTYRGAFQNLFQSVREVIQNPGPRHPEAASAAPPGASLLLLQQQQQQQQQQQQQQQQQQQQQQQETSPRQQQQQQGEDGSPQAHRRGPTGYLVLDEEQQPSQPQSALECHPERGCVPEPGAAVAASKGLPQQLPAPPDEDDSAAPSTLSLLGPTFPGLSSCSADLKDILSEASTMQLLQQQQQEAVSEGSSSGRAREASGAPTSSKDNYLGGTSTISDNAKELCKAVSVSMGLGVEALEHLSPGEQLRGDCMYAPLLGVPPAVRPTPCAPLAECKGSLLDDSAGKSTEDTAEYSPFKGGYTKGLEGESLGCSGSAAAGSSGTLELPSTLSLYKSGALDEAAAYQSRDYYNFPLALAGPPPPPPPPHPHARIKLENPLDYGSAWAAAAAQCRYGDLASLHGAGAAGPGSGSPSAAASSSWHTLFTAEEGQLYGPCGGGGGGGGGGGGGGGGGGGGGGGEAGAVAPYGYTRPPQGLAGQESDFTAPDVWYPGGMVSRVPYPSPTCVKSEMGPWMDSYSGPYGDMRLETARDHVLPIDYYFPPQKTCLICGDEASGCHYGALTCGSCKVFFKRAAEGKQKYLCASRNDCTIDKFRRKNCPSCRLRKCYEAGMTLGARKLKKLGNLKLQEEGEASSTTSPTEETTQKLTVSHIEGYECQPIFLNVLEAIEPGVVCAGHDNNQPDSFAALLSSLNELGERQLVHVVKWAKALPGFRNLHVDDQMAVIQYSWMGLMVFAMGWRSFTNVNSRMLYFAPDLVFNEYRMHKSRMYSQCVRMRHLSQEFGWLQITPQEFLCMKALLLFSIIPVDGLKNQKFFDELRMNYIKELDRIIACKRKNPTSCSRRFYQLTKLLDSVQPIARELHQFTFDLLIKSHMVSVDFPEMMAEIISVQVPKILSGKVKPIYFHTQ
Structure (SMILES),"activity, negative = inhibition",Potency
N#CC(Cl)(Cl)Cl,-4.24% (inactive),
O=C(Nc1ccccc1)c1ccccc1I,-10.1% (inactive),
COP(N)(=S)Oc1ccccc1C(=O)OC(C)C (stereo not given),-18.3% (inactive),
O=CNC(N1CCN(C(NC=O)C(Cl)(Cl)Cl)CC1)C(Cl)(Cl)Cl (stereo not given),,30.6 µM (active)
CC(COc1ccc(Oc2ccccc2)cc1)Oc1ccccn1 (stereo not given),-4.19% (inactive),
CC1=C(C(=O)O)N2C(=O)[C@@H](N)[C@H]2SC1,15.5% [at 19 µM] (inactive),
Cc1cnc[nH]1,-2.43% (inactive),
C#CCN1C(=O)COc2cc(F)c(N3C(=O)C4=C(CCCC4)C3=O)cc21,-13% (inactive),
CCOP(=O)(OCC)OP(=O)(OCC)OCC,4.77% (inactive),
CCCCOC(=O)c1ccccc1C(=O)O,-7.51% (inactive),
CC(C)CC#N,-1.05% (inactive),
Cc1nc(N)nc(N)n1,64.7% (inactive),
CCOC(=O)C1(c2ccccc2)CCN(CCc2ccc(N)cc2)CC1,-8.04% [at 42.5 µM] (inactive),
CCC(=O)c1ccccc1,17% (inactive),
C[C@]12CC[C@H]3[C@@H](CCC4=CC(=O)CC[C@@]43C)[C@@H]1CC[C@@H]2C(=O)O,-9.52% [at 42.5 µM] (inactive),
